# Sampled rows, rich in hits. Any-hit rate of the full collection: about 2.3%.
# DENV2 CPE rescue: DENV2-induced cell death inhibition. AID 651640. CPE inhibition, % at 9.99 µM. actives 1.7% (n = 350,000). DENV2-infected cells, cytopathic effect rescue, plate reader; in the data active means CPE inhibition above about 20%, passing the limit was not always enough; inconclusive means no clear call, values can overlap the other calls; tested in BHK-21 cells;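 further: 0% = median of neutral control wells and 100% = median of positive control wells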
# SIRT5 block: sirtuin-5 (human) deacylase inhibition | Q9NXA8 | Purified SirT5, succinyl-peptide AMC, trypsin-coupled fluorescence | inhibition, % at 15 µM | actives 1.1% (n = 330,000); in the data active means inhibition above about 15%; inconclusive means no clear call, values can overlap the other calls
# Rtt109 HAT inh: blocks Candida albicans Rtt109/Vps75 acetyltransferase activity; inhibition, % at 34.9 µM; purified Rtt109/Vps75, ThioGlo CoA-SH fluorescence, 4 h; Q5AAJ8; actives 0.16% (n = 330,000); AID 540336;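 active means inhibition of at least 50% in every replicate; inconclusive means best replicate reaches 50% inhibition but some replicates fall short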
# Target sequence (Q5AAJ8 whole entry, looked up): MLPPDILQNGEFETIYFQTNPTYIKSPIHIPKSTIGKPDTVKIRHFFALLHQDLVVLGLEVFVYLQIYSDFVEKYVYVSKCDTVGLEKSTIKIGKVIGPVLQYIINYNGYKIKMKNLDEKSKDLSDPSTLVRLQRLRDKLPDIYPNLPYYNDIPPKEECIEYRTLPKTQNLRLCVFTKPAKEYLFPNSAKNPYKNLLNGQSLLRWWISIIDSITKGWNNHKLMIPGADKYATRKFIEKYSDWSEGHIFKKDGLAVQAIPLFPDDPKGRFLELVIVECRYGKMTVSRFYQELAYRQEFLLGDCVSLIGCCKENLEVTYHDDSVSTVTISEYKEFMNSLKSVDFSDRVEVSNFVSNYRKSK
# ERp5 block: ERp5 (human) disulfide isomerase inhibition; Q15084; ERp5 insulin aggregation, absorbance 650 nm, 90 min; inhibition, % at 9.99 µM; actives 0.05% (n = 350,000); AID 651711;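 active means mean replicate inhibition above about 25%, with every replicate also reaching it, limit read from the data, passing the limit was not always enough; inconclusive means only one of those two criteria met; inactive means neither criterion met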
# PDI turbidity: inhibitors of human protein disulfide isomerase; P07237; PDI insulin aggregation turbidity, A650, 90 min; inhibition, % at 10 µM; actives 0.052% (n = 350,000);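 active means mean inhibition across replicates of 30% or more, whatever share of single replicates reach that level; inconclusive means mean inhibition below 30% while every single replicate reaches 30%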
# Active calls of the source: *; ? = inconclusive; . = not tested or not shown.
SMILES,DENV2 CPE rescue,SIRT5 block,Rtt109 HAT inh,ERp5 block,PDI turbidity
O=C(N[C@@H]1CC[C@H](CC(=O)N2CCOCC2)O[C@@H]1CO)c1cccc(F)c1,12,0,.,1,.
CC(=O)N(C)C[C@H]1Oc2ncc(C#Cc3ccc(F)cc3)cc2C(=O)N([C@@H](C)CO)C[C@H]1C,-4,-5,.,4,.
C[C@H](CO)N1C[C@H](C)[C@@H](CN(C)C(=O)CN(C)C)Oc2cc(C3=CCCC3)ccc2S1(=O)=O,-4,1,.,-7,.
Cc1cccn2cc(CCNS(=O)(=O)c3cccs3)nc12,9,1,55*,-13,0
COc1ccc2c3c(n(C)c2c1)[C@H](CO)N(C(=O)C1CC1)CC31CCN(C(=O)CN(C)C)CC1,11,10,.,-3,.
Cc1ccc(-c2cccc(C3CC=CC4C3C(=O)N(Cc3ccccc3)C4c3ccc(C(F)(F)F)cc3)c2)cc1 (configuration not stated),93*,-4,0,0,4
COc1ccc2c3c([nH]c2c1)[C@@H](CO)N(Cc1ccccc1)CC31CN(S(=O)(=O)c2ccc(C)cc2)C1,20*,0,.,4,.
CO[C@@H]1CN(C)C(=O)c2cc(NC(=O)C3CCCCC3)ccc2OC[C@@H](C)NC[C@@H]1C,4,-6,.,6,.
O=C(NCc1cccnc1)c1nc(-c2ccc(C(F)(F)F)cc2)no1,1,0,-8,0,-3
C[C@@H]1CN([C@@H](C)CO)C(=O)c2cc(C#CC3CCCCC3)cnc2O[C@@H]1CN(C)S(=O)(=O)c1ccccc1,6,16*,.,29*,.
C[C@@H]1CN([C@H](C)CO)S(=O)(=O)c2ccc(C#Cc3ccncc3)cc2O[C@@H]1CN(C)C(=O)C1CC1,30*,2,.,3,.
C[C@@H]1CCCCO[C@H](CN(C)S(=O)(=O)c2ccc(F)cc2)[C@H](C)CN([C@@H](C)CO)C(=O)c2cc(NC(=O)Nc3cccc4ccccc34)ccc2O1,3,5,.,5,.
CC(C)NC(=O)N(C)C[C@@H]1Oc2ccc(NC(=O)NC3CCCCC3)cc2C(=O)N([C@H](C)CO)C[C@@H]1C,-4,-6,.,-5,.
COc1ccc(NC(=O)Nc2ccc3c(c2)C(=O)N([C@@H](C)CO)C[C@@H](C)[C@H](CN(C)C(=O)NC2CCCCC2)O3)cc1,-1,-1,.,-7,.
C[C@@H]1CN([C@H](C)CO)S(=O)(=O)c2ccc(-c3cncnc3)cc2O[C@H]1CN(C)C(=O)C1CCC1,19,15,.,7,.
O=C(C[C@H]1C[C@H]2c3cc(NC(=O)C4CCOCC4)ccc3O[C@H]2[C@H](CO)O1)NCC1CC1,2,-22,.,-6,.
COCCn1c(-c2ccc(-c3ccc([N+](=O)[O-])cc3Br)o2)nc2c1c(=O)[nH]c(=O)n2CC(C)C,1,15*,-9,1,-9
CN1C(=O)c2cc(NC(=O)c3ccc(C#N)cc3)ccc2OC[C@H]2O[C@@H](CC(=O)NC3Cc4ccccc4C3)CC[C@@H]21,75*,5,.,-8,.
COc1ccc2c3c([nH]c2c1)[C@H](CO)N(Cc1ccccc1)CC31CN(S(=O)(=O)c2ccc(C)cc2)C1,36*,8,.,5,.
CCCNC(=O)N(C)C[C@@H]1Oc2ncc(-c3ccncc3)cc2C(=O)N([C@@H](C)CO)C[C@@H]1C,2,-1,.,2,.
CCOC(=O)c1c(C)n(-c2ccc(C)cc2)c2ccc(OCC(O)CNCC3CCCO3)cc12 (configuration not stated),.,.,64*,.,3
COc1ccc(S(=O)(=O)N(C)C)cc1NC(=O)[C@H](Cc1ccccc1)N1C(=O)c2ccccc2C1=O,.,.,-2,.,-4
COc1ccc(NC(=O)Nc2ccc3c(c2)C(=O)N([C@@H](C)CO)C[C@H](C)[C@@H](CN(C)S(=O)(=O)c2ccc(Cl)cc2)OCCCC[C@H](C)O3)cc1,15,0,.,2,.
O=C(N[C@@H](Cc1ccccc1)C(=O)NC1CC1)c1ccc(Cl)cc1,9,25*,6,2,-7
COCC(=O)N1CC[C@@H]2[C@H](CO)Nc3ccc(C#Cc4ccc(OC)cc4)cc3[C@@H]21,8,8,.,-2,.
Cc1cccc(N(CC(=O)NC(C)(C)C)C(=O)CNC(=O)c2cccs2)c1C,44*,2,-10,-1,5
CCNC(=O)C[C@@H]1CC[C@H]2[C@@H](COc3ccc(NC(C)=O)cc3C(=O)N2C)O1,-3,-3,.,-1,.
CO[C@H](CN(C)C(=O)c1ccc2c(c1)OCO2)[C@H](C)CN([C@H](C)CO)S(=O)(=O)c1ccccc1,4,27*,.,1,.
CCOC(=O)C1=C(C)NC(=O)NC1c1ccc(N(C)C)cc1 (configuration not stated),70*,3,5,5,-4
